Test results: PubChem BioAssay
Where “and” joins values, the source holds several entries; their conditions need not be identical. Equal entries are not always repeated. For part of these data: Potency and affinity values are given separately. Some structures have more than one record in an assay (separate samples or runs), and their calls can disagree. Calls of active or inactive are those of the source. Unless noted, the rule behind the calls is not given here.

Assays:
[1] = Cy5 fluorescence interference with SSB-bound oligo, artefact control for HCV NS3 helicase inhibitor project, biochemical, NIH Clinical Collection, E. coli SSB (AID 743268)
[2] = tested on: Hepatitis C virus NS3 helicase; test: HCV NS3 helicase inhibitors, primary screen, biochemical, fluorescence polarization, NIH Clinical Collection (AID 743270); details: NS3 helicase binding to Cy5-dT15 DNA, stronger effect = higher value, concentration not given here
[3] = molecular target: Single-stranded DNA-binding protein (Escherichia coli (strain K12)) (UniProt P0AGE0); test: E. coli SSB displacement from DNA, counter-screen for HCV NS3 helicase inhibitor project, biochemical, fluorescence polarization, NIH Clinical Collection (AID 743271; in the data active = inhibition above about 28%); details: stronger effect = higher value, concentration not given here
[4] = fluorescence interference in NS3h assay format, artefact control for HCV NS3 helicase inhibitor project, biochemical, NIH Clinical Collection (AID 743272); details: fluorescence interference counterscreen, stronger effect = lower value;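 note: HCV NS3 helicase with a Cy5 labelled single stranded DNA probe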
[5] = modulation of C. elegans fzo-1 (AID 1259413);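 note: fzo-1 mutant C. elegans worms in liquid wells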; details: C. elegans fzo-1 modulator screen, mean read-out; stronger effect = higher value
[6] = molecular target: NAD(+) hydrolase SARM1 (Homo sapiens) (UniProt Q6SZW1); test: SARM1 TIR NADase inhibitors, cell lysate, NAD-Glo luminescence (AID 1508614;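 active = compound whose remaining NAD level is above about 45 nM, limit read from the data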;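 note: higher remaining NAD means stronger inhibition of SARM1 NADase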); details: SAM-TIR HEK293T lysate NADase, at 1 µM, stronger effect = higher value
NAD(+) hydrolase SARM1 (Homo sapiens), sequence (Q6SZW1 whole entry, looked up, the tested form may be a part): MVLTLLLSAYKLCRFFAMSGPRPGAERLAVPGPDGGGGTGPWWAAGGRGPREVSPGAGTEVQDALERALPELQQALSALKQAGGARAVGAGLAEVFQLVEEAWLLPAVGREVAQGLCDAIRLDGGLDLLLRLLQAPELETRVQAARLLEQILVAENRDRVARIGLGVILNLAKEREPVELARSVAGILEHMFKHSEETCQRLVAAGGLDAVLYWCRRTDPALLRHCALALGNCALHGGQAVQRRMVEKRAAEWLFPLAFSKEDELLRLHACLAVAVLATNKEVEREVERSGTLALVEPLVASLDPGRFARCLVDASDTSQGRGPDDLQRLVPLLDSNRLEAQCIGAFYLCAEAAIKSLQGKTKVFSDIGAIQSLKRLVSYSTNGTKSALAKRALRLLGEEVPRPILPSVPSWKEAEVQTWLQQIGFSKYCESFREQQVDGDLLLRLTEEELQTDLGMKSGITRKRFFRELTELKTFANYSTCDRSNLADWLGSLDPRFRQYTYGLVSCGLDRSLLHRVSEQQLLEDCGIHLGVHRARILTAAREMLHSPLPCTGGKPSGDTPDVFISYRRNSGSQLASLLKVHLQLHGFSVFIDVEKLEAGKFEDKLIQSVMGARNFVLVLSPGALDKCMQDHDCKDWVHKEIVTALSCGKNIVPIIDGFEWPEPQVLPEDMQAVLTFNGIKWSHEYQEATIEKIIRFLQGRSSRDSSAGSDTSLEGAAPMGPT

[7] = molecular target: Mitogen-activated protein kinase 7 (Homo sapiens) (UniProt Q13164); test: ERK5 transactivation activators in reporter cells, primary screen, cell-based, HTS (AID 1508626;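 active = luciferase signal above three times the same-plate solvent-only control wells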;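 note: luciferase driven by Gal4-ERK5 fusion binding five Gal4 sites before minimal TATA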); details: HeLa Gal4-ERK5 transactivation, 18 h, at 5 µM, stronger effect = higher value
Mitogen-activated protein kinase 7 (Homo sapiens), sequence (Q13164 whole entry, looked up, the tested form may be a part): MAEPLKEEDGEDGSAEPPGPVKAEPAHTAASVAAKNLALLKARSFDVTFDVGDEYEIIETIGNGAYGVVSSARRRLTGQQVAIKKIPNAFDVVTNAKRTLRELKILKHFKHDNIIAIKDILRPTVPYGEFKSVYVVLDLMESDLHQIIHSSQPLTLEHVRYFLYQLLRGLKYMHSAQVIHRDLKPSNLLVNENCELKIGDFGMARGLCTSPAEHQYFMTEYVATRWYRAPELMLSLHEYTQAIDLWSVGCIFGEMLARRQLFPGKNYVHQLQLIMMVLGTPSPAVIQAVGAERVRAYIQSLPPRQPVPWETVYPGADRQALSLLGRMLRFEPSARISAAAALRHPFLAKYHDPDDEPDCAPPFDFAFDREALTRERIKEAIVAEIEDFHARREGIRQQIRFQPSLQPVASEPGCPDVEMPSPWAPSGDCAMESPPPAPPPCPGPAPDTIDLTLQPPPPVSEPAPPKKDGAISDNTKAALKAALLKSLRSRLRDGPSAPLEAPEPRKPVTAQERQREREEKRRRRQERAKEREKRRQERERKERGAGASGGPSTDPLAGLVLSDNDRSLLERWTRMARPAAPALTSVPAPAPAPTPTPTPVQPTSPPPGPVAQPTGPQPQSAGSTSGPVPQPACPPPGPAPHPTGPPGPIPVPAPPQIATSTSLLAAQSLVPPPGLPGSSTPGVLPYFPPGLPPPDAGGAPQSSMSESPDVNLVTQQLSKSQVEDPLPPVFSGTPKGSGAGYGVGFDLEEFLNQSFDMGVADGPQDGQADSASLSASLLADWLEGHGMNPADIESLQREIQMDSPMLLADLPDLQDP

[8] = viability rescue of complex I mutant cybrids, primary screen, cell-based, galactose medium, ATP luminescence (AID 1645843;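 active = z-score of at least 1.8 in each of two replicates, scored against plate mean and spread of sample wells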;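 note: positive z means more ATP and so rescue of galactose-driven cybrid death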); details: complex I mutant cybrid cells, 72 h, stronger effect = higher value
[9] = ICB984 medulloblastoma cell growth inhibition, synergistic combos for chromothripsis tumors, cisplatin or BGB combos (AID 1671451); details: ICB984 medulloblastoma cells, drug combinations, stronger effect = higher value;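 note: cells exposed for 96 hours before readout; 0% = vehicle DMSO and 100% = killing by high DMSO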
R275C/beta2Delta = test: modulators of BK channel variants, profiling panel, selectivity assay, cell-based, U2OS BacMam, thallium flux, beta subunits (AID 1259406;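 active = thallium flux through the channel raised or lowered by more than 3 SD from vehicle-only wells, actives on both sides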;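 note: initial slope of Thallos dye fluorescence rise after thallium is added; log ratio against the mean of 0.3% DMSO vehicle wells on the same plate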); details: at 30 µM
R275C/beta4 = test: as above; details: at 30 µM
R275C/Slo1WT/beta2 = test: as above; details: at 30 µM
[10] = polyglutamine-triggered caspase-3 activation inhibitors, cell-based (AID 1583); details: polyglutamine-induced caspase-3 activation, cell assay; stronger effect = higher value;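 tested at 10 µM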
[11] = suppressors of polyQ aggregation in yeast, 75Q-TubU reporter (AID 1593); details: Yeast 75Q polyglutamine aggregation reporter
[12] = rescue of polyQ-huntingtin neuronal dysfunction in worms, whole organism, C. elegans mechanosensory neurons, N-terminal huntingtin (AID 1599); details: touch response, stronger effect = higher value
[13] = inhibitors of mitochondrial cytochrome c release, biochemical, purified mitochondria (AID 1603); details: stronger effect = lower value;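 note: mouse liver mitochondria challenged with calcium chloride; signal normalized to the plate average as 100%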
[14] = inhibitors of polyQ protein aggregation (AID 1604); details: polyglutamine-induced protein aggregation inhibition assay; stronger effect = higher value; tested at 2.5 µM
[15] = enhancers of glutamate uptake in motor neurons, MN-1 cell line (AID 1612); details: MN-1 motor neuron cells, stronger effect = higher value;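 note: tested at 1 µM final; 0% = mean of DMSO vehicle wells on each plate; positive means more glutamate uptake than control and negative means less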
[16] = suppressors of polyglutamine aggregation in yeast, 75Q-TubH (AID 1616); details: S. cerevisiae 75Q-TubH polyglutamine aggregation suppression; stronger effect = higher value
[17] = hESC survival regulators, cell-based (AID 493140); details: human embryonic stem cell survival screen; stronger effect = higher value;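 note: cells exposed to compounds for four days before counting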

CC(=O)OCC(CCn1cnc2cnc(N)nc21)COC(C)=O
fluorescence ratio [1]: 1.06 (inactive)
inhibition [2]: -1.98% (inactive)
inhibition [3]: -4.72% (inactive)
fluorescence ratio [4]: 0.99 (inactive)
mean signal [5]: 292 (inactive)
remaining NAD [6]: 10 nM (inactive)
luciferase signal [7]: 160 AU (inactive)
z-score [8]: 0.72 (inactive) and 0.425 (inactive) and 0.32 (inactive)
inhibition ([9]; BGB IC20 combo, at 0.005 µM): 1.9%
inhibition ([9]; BGB IC40 combo, at 0.005 µM): -6.07%
inhibition ([9]; BGB IC40 combo, at 0.05 µM): -14.6%
inhibition ([9]; at 0.5 µM): -31.4% (inactive)
inhibition ([9]; cisplatin combo, at 0.05 µM): -17.8%
inhibition ([9]; cisplatin combo, at 0.5 µM): -37.3%
inhibition ([9]; cisplatin combo, at 5 µM): -37.5%
inhibition ([9]; measured here: 5 uM single agent, at 5 µM): -40.1%
log fold change Tl+ flux (R275C/beta2Delta): -0.0321 (inactive)
log fold change Tl+ flux (R275C/beta4): 0.0276 (inactive)
log fold change Tl+ flux (R275C/Slo1WT/beta2): 0.0386 (inactive)

CCc1nc(N)nc(N)c1-c1ccc(Cl)cc1
inhibition [10]: -13.9%
score [11]: 1.35
rescue above control [12]: 26.6
cytochrome c release ratio [13]: 1.05
inhibition of aggregation [14]: 85.8%
glutamate uptake change [15]: 14.1%
aggregation suppression score [16]: 0.999
survival [17]: 16.9 (inactive)
fluorescence ratio [1]: 0.95 (inactive)
inhibition [2]: -1.36% (inactive)
inhibition [3]: 1.81% (inactive)
fluorescence ratio [4]: 0.94 (inactive)
mean signal [5]: 234 (inactive)
remaining NAD [6]: 10 nM (inactive)
luciferase signal [7]: 104 AU (inactive)
z-score [8]: 0.72 (inactive)
log fold change Tl+ flux (R275C/beta2Delta): 0.00565 (inactive)
log fold change Tl+ flux (R275C/beta4): -0.00455 (inactive)
log fold change Tl+ flux (R275C/Slo1WT/beta2): -0.0705 (inactive)

C/C=C/C(=O)N(CC)c1ccccc1C
survival [17]: 6.17 (inactive)
fluorescence ratio [1]: 1.05 (inactive)
inhibition [2]: -2.77% (inactive)
inhibition [3]: -2.41% (inactive)
fluorescence ratio [4]: 1.02 (inactive)
mean signal [5]: 254 (inactive)
remaining NAD [6]: 10 nM (inactive)
luciferase signal [7]: 64 AU (inactive)
z-score [8]: -0.06 (inactive)
log fold change Tl+ flux (R275C/beta2Delta): 0.013 (inactive)
log fold change Tl+ flux (R275C/beta4): -0.00282 (inactive)
log fold change Tl+ flux (R275C/Slo1WT/beta2): 0.00262 (inactive)

Clc1ccc2c(c1)C(N1CCNCC1)=Nc1ccccc1O2
inhibition [10]: 0.62%
score [11]: 1.21
rescue above control [12]: 6.68
cytochrome c release ratio [13]: 0.82
inhibition of aggregation [14]: -0.07%
glutamate uptake change [15]: 35.9%
aggregation suppression score [16]: 1.13
fluorescence ratio [1]: 0.92 (inactive)
inhibition [2]: -4.09% (inactive)
inhibition [3]: -1.24% (inactive)
fluorescence ratio [4]: 0.96 (inactive)
mean signal [5]: 211 (inactive)
remaining NAD [6]: 10 nM (inactive)
luciferase signal [7]: 32 AU (inactive)
z-score [8]: -1.01 (inactive) and 0.165 (inactive) and -1.17 (inactive)
log fold change Tl+ flux (R275C/beta2Delta): 0.0319 (inactive)
log fold change Tl+ flux (R275C/beta4): 0.0104 (inactive)
log fold change Tl+ flux (R275C/Slo1WT/beta2): 0.0256 (inactive)

Cc1ccccc1C(OCCN(C)C)c1ccccc1 (configuration not stated)
inhibition [10]: -34.1%
score [11]: 1.23
rescue above control [12]: -6.28
cytochrome c release ratio [13]: 1.72
inhibition of aggregation [14]: 70.1%
glutamate uptake change [15]: 36.2%
aggregation suppression score [16]: 1.25
survival [17]: 11.9 (inactive)
fluorescence ratio [1]: 0.78 (active) and 1.01 (inactive)
inhibition [2]: -10.4% (inactive) and -11.4% (inactive)
inhibition [3]: -0.48% (inactive) and -2.76% (inactive)
fluorescence ratio [4]: 0.88 (inactive) and 1.01 (inactive)
mean signal [5]: 231 (inactive)
remaining NAD [6]: 10 nM (inactive)
luciferase signal [7]: 40 AU (inactive)
z-score [8]: -0.455 (inactive) and 0.28 (inactive) and 1.22 (inactive)
log fold change Tl+ flux (R275C/beta2Delta): 0.0594 (inactive) and 0.0469 (inactive)
log fold change Tl+ flux (R275C/beta4): 0.0108 (inactive) and 0.0539 (inactive)
log fold change Tl+ flux (R275C/Slo1WT/beta2): 0.0116 (inactive) and 0.0357 (inactive)
